Test [1] can be described thus: Quantitative High-Throughput drug screen in 47 multiple myeloma cell lines against the NCATS MIPE library collection: Karpas620_DSMZ cell viability assay (AID 1918959). Also: nearly all actives have a fitted effect of over 30% in size. An outline of the steps:
(§1)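 Steps: seed 500 cells per well; pin-transfer MIPE 4.0 library; incubate 48 h at 37C, 5% CO2, humidified; add CellTiter-Glo, 5 min room temperature; read luminescence.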

A short description of test [2]: Quantitative High-Throughput drug screen in 47 multiple myeloma cell lines against the NCATS MIPE library collection: KMM1_JCRB cell viability assay (AID 1918960). Also: nearly all actives have a fitted effect of over 30% in size. The procedure, abridged: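 Viability screen: myeloma cells (500/well) incubated 48 h at 37 °C, humidified 5% CO2, with pinned library compounds; CellTiter-Glo added, luminescence read; DMSO wells set 100%, medium-only wells 0%.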

Test [3] can be described thus: Quantitative High-Throughput drug screen in 47 multiple myeloma cell lines against the NCATS MIPE library collection: INA6_PLB cell viability assay (AID 1918965; also: nearly all actives have a fitted effect of over 55% in size). The procedure, abridged:
(§2)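 CellTiter-Glo luminescence (ATP) after 48 h compound exposure, 37C/5% CO2; 500 cells/well; MIPE 4.0 approved/investigational drugs pinned in; DMSO = 100%, media only = 0% viability.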

A short description of test [4]: Quantitative High-Throughput drug screen in 47 multiple myeloma cell lines against the NCATS MIPE library collection: JJN3_DSMZ cell viability assay (AID 1918966; also: nearly all actives have a fitted effect of over 50% in size). The procedure, abridged:
(§3)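 Inhibition of cell viability is measured here. Each line was plated at 500 cells per well, treated with MIPE 4.0 drugs, kept 48 hours at 37C, then assayed for ATP content by CellTiter-Glo luminescence.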

A short description of test [5]: Quantitative High-Throughput drug screen in 47 multiple myeloma cell lines against the NCATS MIPE library collection: KMS12BM_JCRB cell viability assay (AID 1918971). Also: nearly all actives have a fitted effect of over 35% in size. An outline of the steps:
(§4)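 Viability readout: CellTiter-Glo luminescence following 5 min room-temperature incubation with reagent. Prior exposure: 48 h, 37C, humidified 5% CO2, 500 cells per well.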

Test [6] is described as follows: Quantitative High-Throughput drug screen in 47 multiple myeloma cell lines against the NCATS MIPE library collection: KMS26_JCRB cell viability assay (AID 1918975). Also: nearly all actives have a fitted effect of over 45% in size. The procedure, abridged:
as §4

Test [7] can be described thus: Quantitative High-Throughput drug screen in 47 multiple myeloma cell lines against the NCATS MIPE library collection: JIM3_ECACC cell viability assay (AID 1918963; also: nearly all actives have a fitted effect of over 35% in size). The procedure, abridged:
as §1

A short description of test [8]: Quantitative High-Throughput drug screen in 47 multiple myeloma cell lines against the NCATS MIPE library collection: H1112_PLB cell viability assay (AID 1918967; also: nearly all actives have a fitted effect of over 30% in size). The procedure, abridged: as §3
Test [9] is described as follows: Quantitative High-Throughput drug screen in 47 multiple myeloma cell lines against the NCATS MIPE library collection: KMS12PE_JCRB cell viability assay (AID 1918972). Also: nearly all actives have a fitted effect of over 30% in size. An outline of the steps: as §2
Test [10] can be described thus: Quantitative High-Throughput drug screen in 47 multiple myeloma cell lines against the NCATS MIPE library collection: MMM1_PLB cell viability assay (AID 1918976). Also: nearly all actives have a fitted effect of over 35% in size. An outline of the steps:
(§5)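 500 cells/well; MIPE 4.0 drugs pin-transferred; 48 h, 37C, 5% CO2. CellTiter-Glo, 5 min RT, luminescence. Controls: DMSO 100%, media 0%.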

The nature of test [11]: Quantitative High-Throughput drug screen in 47 multiple myeloma cell lines against the NCATS MIPE library collection: MOLP8_DSMZ cell viability assay (AID 1918977). Also: nearly all actives have a fitted effect of over 45% in size. The procedure, abridged:
as §5

Test [12] can be described thus: Quantitative High-Throughput drug screen in 47 multiple myeloma cell lines against the NCATS MIPE library collection: NCIH929_DSMZ cell viability assay (AID 1918978). Also: nearly all actives have a fitted effect of over 35% in size. An outline of the steps:
as §5

A short description of test [13]: Quantitative High-Throughput drug screen in 47 multiple myeloma cell lines against the NCATS MIPE library collection: OCIMY1_PLB cell viability assay (AID 1918979). Also: nearly all actives have a fitted effect of over 35% in size. The procedure, abridged: as §5
The nature of test [14]: Quantitative High-Throughput drug screen in 47 multiple myeloma cell lines against the NCATS MIPE library collection: Karpas417_ECACC cell viability assay (AID 1918961). Particulars: Karpas417 myeloma viability, CellTiter-Glo ATP luminescence, 48 h; viability (% of DMSO): at 45.8 µM (top of the series). An outline of the steps: as §2
(In general: ATP-based viability assays read luminescence as a measure of living cells.)

Test [15] can be described thus: Quantitative High-Throughput drug screen in 47 multiple myeloma cell lines against the NCATS MIPE library collection: Karpas25_ECACC cell viability assay (AID 1918968; also: nearly all actives have a fitted effect of over 35% in size). The procedure, abridged: as §3
Test [16] can be described thus: Quantitative High-Throughput drug screen in 47 multiple myeloma cell lines against the NCATS MIPE library collection: KMS27_JCRB cell viability assay (AID 1918970). Also: nearly all actives have a fitted effect of over 30% in size. Particulars: KMS27 myeloma cells, CellTiter-Glo ATP viability, 48 h; viability (% of DMSO): at 45.8 µM (top of the series). An outline of the steps:
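Viability inhibition screen, 48 h compound exposure, luminescent ATP read-out.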

Test [17] in a line: Quantitative High-Throughput drug screen in 47 multiple myeloma cell lines against the NCATS MIPE library collection: KHM11_PLB cell viability assay (AID 1918962). Also: nearly all actives have a fitted effect of over 35% in size. An outline of the steps: as §1
A short description of test [18]: Quantitative High-Throughput drug screen in 47 multiple myeloma cell lines against the NCATS MIPE library collection: JIM1_ECACC cell viability assay (AID 1918964). An outline of the steps:
as §3

Test [19] can be described thus: Quantitative High-Throughput drug screen in 47 multiple myeloma cell lines against the NCATS MIPE library collection: KMS20_JCRB cell viability assay (AID 1918973). Also: nearly all actives have a fitted effect of over 45% in size. The procedure, abridged:
as §3

Test [20] in a line: Quantitative High-Throughput drug screen in 47 multiple myeloma cell lines against the NCATS MIPE library collection: KMS21BM_JCRB cell viability assay (AID 1918974). Particulars: ATP luminescence, 48 h; viability: at 45.8 µM (top of the series). An outline of the steps: as §3

From PubChem BioAssay (NCATS) come the findings set out here.

Inconclusive results are not listed. Calls of active or inactive are those of the source. Calls follow the shape of the dose curve; as a rule, active = well fitted curve in the direction sought with a large enough effect; inconclusive = small, poorly fitted or top-dose-only effect, or another doubt; inactive = no such curve, though single readings can be large; an effect the other way counts as inactive or inconclusive.
Potency is read from the fitted curve at half-maximal effect.

Turning to `CON=C(C(=O)N[C@@H]1C(=O)N2C(C(=O)O)=C(CSC(=O)c3ccco3)CS[C@H]12)c1csc(N)n1`, the Potency entry in test [1], in [2], in test [3], in [4], in test [5] and in test [6] was “inactive” throughout.

Consider `CC(C)c1cc(C(C)C)c(CC(=O)NS(=O)(=O)Oc2c(C(C)C)cccc2C(C)C)c(C(C)C)c1`, for which the Potency entry in test [1], in [8] and in test [12] was “inactive” throughout. The Potency in [2] was 4.69 µM (active); in test [7], 7.43 µM (active); in test [5], 16.6 µM (active); in test [9] it was 6.62 µM (active); in test [6], 26.4 µM (active); in test [10], 33.2 µM (active). For the same compound, the Potency in [11] and in test [13] was 20.9 µM (active) each time.

Take `CCN(C(=O)c1c(O)c2c(Cl)cccc2n(C)c1=O)c1ccccc1`: the Potency in [1] and in test [16] was 16.6 µM (active) throughout. The viability (% of DMSO) in [14] is 104% (active). The Potency entry in test [7], in [8], in [15], in test [5], in test [11] and in test [12] was “inactive” each time. For the same compound, the Potency entry in test [13] was “inactive”.

On to `O=C1CSC(=O)N1C(CCc1ccncc1)COc1ccc(-c2cccc([N+](=O)[O-])c2)cc1` (configuration not stated), for which the Potency entry in [1], in [18], in test [16] and in test [9] was “inactive” in each case. Moreover, the Potency in [14] was 0.0469 µM (active); in test [17], 10.5 µM (active); in [3], 5.9 µM (active); in test [4], 18.7 µM (active); in test [8], 7.43 µM (active); in test [15] it was 2.64 µM (active). In addition, the Potency is 4.18 µM (active) in test [6], 4.18 µM (active) in test [10] and 18.7 µM (active) in [12].

As to `C=CC(=O)N1CCc2ccc(-n3c(=O)ccc4cnc5ccc(-c6cnn(C)c6)cc5c43)cc21`, the Potency in test [1] is 3.72 µM (active); in test [14], 0.935 µM (active); in [17] it was 0.526 µM (active); in test [7] it was 2.96 µM (active); in [18], 1.87 µM (active); in test [3], 0.235 µM (active). For the same compound, the Potency in [8] was 1.05 µM (active); in [15], 0.59 µM (active); in test [16], 2.96 µM (active); in test [5] it was 4.69 µM (active); in [9] it was 2.96 µM (active); in test [19] it was 0.833 µM (active). The Potency is 1.32 µM (active) in test [6]; 1.87 µM (active) in [10]; 0.59 µM (active) in test [11]; 1.66 µM (active) in test [12]; 1.87 µM (active) in test [13].

Consider `C#CCC(Cc1cnc2nc(N)nc(N)c2n1)c1ccc(C(=O)N[C@@H](CCC(=O)O)C(=O)O)cc1` (some centres not stated), for which the Potency result in [1], in [14], in test [18], in test [16], in test [9] and in test [19] was “inactive” in each case. Further, the Potency entry in test [10] and in test [13] was “inactive” each time. The Potency in test [7] is 0.0469 µM (active); in test [3] it was 0.0935 µM (active); in test [4], 0.0662 µM (active); in test [8], 0.132 µM (active); in test [15] it was 11.8 µM (active); in test [6] it was 0.105 µM (active). Further, the Potency in test [12] was 0.118 µM (active).

Regarding `NC(=O)c1ncn([C@@H]2O[C@H](CO)[C@@H](O)[C@@H]2O)c1O`, the Potency entry in [1], in test [2], in test [7], in test [8], in test [15] and in test [5] was “inactive” each time. Besides, the Potency result in test [9], in [19], in test [11], in [12] and in test [13] was “inactive” each time. For the same compound, in test [10], the Potency is 2.64 µM (active).

On to `O=C(O)C(=O)Nc1cccc(C2=NN=N[N]2)c1`, for which the Potency entry in [1], in test [14], in test [7], in test [3], in test [8] and in [15] was “inactive” each time. The Potency result in [5], in [9], in test [11] and in [12] was “inactive” in each case.

For `N#CNC(=NCCCCCCOc1ccc(Cl)cc1)Nc1ccncc1`, the Potency was 0.0019 µM (active) in test [1]; 0.0059 µM (active) in [2]; 0.0296 µM (active) in test [18]; 0.0105 µM (active) in [4]; 0.001 µM (active) in test [16]; 0.0118 µM (active) in test [5]. Besides, the Potency is 0.0042 µM (active) in test [9]; 8.33 µM (active) in test [19]; 0.0074 µM (active) in test [6]; 18.7 µM (active) in test [10]; 0.0235 µM (active) in test [11]; 0.0105 µM (active) in test [13]. The Potency entry in [15] was “inactive”.

Regarding `CC(C)(N)c1ccc(-c2nc3ccccc3nc2-c2ccccc2)cc1`, the Potency in test [1] is 10.5 µM (active); in test [14] it was 0.372 µM (active); in test [17] it was 8.33 µM (active); in test [7] it was 18.7 µM (active); in test [3] it was 9.35 µM (active); in test [4], 20.9 µM (active). For the same compound, the Potency was 14.8 µM (active) in test [8]; 18.7 µM (active) in [16]; 26.4 µM (active) in test [5]; 7.43 µM (active) in [9]; 4.18 µM (active) in [19]; 5.26 µM (active) in test [20]. Further, the Potency is 26.4 µM (active) in test [6], 18.7 µM (active) in test [10], 4.69 µM (active) in [12] and 23.5 µM (active) in [13].

`Oc1ccc([C@@H]2Oc3ccc(O)cc3[C@@H]3CCC[C@@H]32)cc1`: the Potency result in test [1], in test [2], in test [16] and in test [9] was “inactive” each time. Moreover, the Potency in [8] is 11.8 µM (active); in test [15], 14.8 µM (active); in [5], 14.8 µM (active); in test [12], 18.7 µM (active).

Take `CO[C@@H]1[C@@H](O)[C@H](O)[C@@H](n2c3c(Cl)cccc3c3c4c(c5c6cccc(Cl)c6[nH]c5c32)C(=O)NC4=O)O[C@@H]1CO`: the Potency in test [1] was 1.48 µM (active); in [14], 1.32 µM (active); in test [17] it was 1.18 µM (active); in test [7], 1.48 µM (active); in test [18] it was 0.526 µM (active); in test [3] it was 0.187 µM (active). Moreover, the Potency is 9.35 µM (active) in test [4]; 0.418 µM (active) in test [8]; 0.59 µM (active) in [15]; 0.118 µM (active) in [16]; 0.469 µM (active) in test [5]; 0.743 µM (active) in [9]. Also, the Potency in [6] was 2.64 µM (active); in test [10] it was 5.9 µM (active); in [11] it was 2.35 µM (active); in test [12] it was 0.833 µM (active).
